In PubChem BioAssay (NCATS):
Active and inactive are the calls of the source. Calls come from the whole dose curve. Numbered stars: 1 amine (or outer) side, 2 acyl side, 3 side chain; on linkers, the order of the positions; unused ones are H or OH. Starred links: 1 amine or outer side, 2 acyl side, 3 side chain; linkers in the order of their positions; H or OH if unused. Positions of bridges follow the written chain, without caps; N, C: chain ends. Bridge positions count the residues as written; N and C are the ends. Non-standard residues stand in square brackets, D forms with d. Square brackets hold non-standard residues; d marks the D form. Residues, ends and D or L forms follow the SMILES beside them. Peptide text beside a SMILES is read from it. I, II: the chains in the order shown. ξ: configuration not given here. *: point of attachment. Actinocin(9to1) = Cc1c2oc3c(C)ccc(C(=O)[*:1])c3nc-2c(C(=O)[*:2])c(N)c1=O; ΔAla(3-NHCONH2) = NC(=O)NC=C(N)C(=O)O; X1 = NC1=NCCC(C(N[*:1])C(=O)[*:2])N1; NMeV = CN[C@H](C(=O)O)C(C)C; ξβ3hOrn = NCCCC(N)CC(=O)*; Dap = NC[CH](N)C(=O)O; Sar = CNCC(=O)O

Details: Ebola virus entry cell assay, ratio channel
In the case of `Cc1ccccc1C(OCCN(C)C)c1ccccc1` (stereo not drawn), the AC50 is reported as 8.91 µM (active).
For `CCOc1ccc2ccccc2c1C(=O)N[C@@H]1C(=O)N2[C@@H]1SC(C)(C)[C@@H]2C(=O)O`, the outcome was “inactive”.
With `CN(Cc1cnc2nc(N)nc(N)c2n1)c1ccc(C(=O)N[C@@H](CCC(=O)O)C(=O)O)cc1` the outcome was “inactive”.
With `CSc1ccc2c(c1)N(CCC1CCCCN1C)c1ccccc1S2` (stereo not drawn) the AC50 was 6.31 µM (active).
For `CCCCc1ncc(/C=C(\Cc2cccs2)C(=O)O)n1Cc1ccc(C(=O)O)cc1`, the outcome was “inactive”.
In the case of `CNCCC(Oc1ccc(C(F)(F)F)cc1)c1ccccc1` (stereo not drawn), the AC50 is reported as 12.6 µM (active).
In the case of `NCCCC(N)CC(=O)NCC1NC(=O)C(CO)NC(=O)C(N)CNC(=O)C(C2CCN=C(N)N2)NC(=O)C(=CNC(N)=O)NC1=O` (stereo not drawn) (H-[Dap]S[Dap](ξβ3hOrn)[ΔAla(3-NHCONH2)][X1]; lactam 1-C; configuration not given here), the outcome is reported as “inactive”.
In the case of `CN1CCN(C2=Nc3cc(Cl)ccc3Nc3ccccc32)CC1`, the outcome is reported as “inactive”.
With `OCCN1C[C@H](O)[C@@H](O)[C@H](O)[C@H]1CO` the outcome was “inactive”.
In the case of `Oc1ccc(C2CNCCc3c2cc(O)c(O)c3Cl)cc1` (stereo not drawn), the outcome is reported as “inactive”.
With `Cc1ccc(C(=O)c2cc(O)c(O)c([N+](=O)[O-])c2)cc1` the outcome was “inactive”.
In the case of `Cc1nc2n(c(=O)c1CCN1CCC(c3noc4cc(F)ccc34)CC1)CCC[C@H]2O`, the outcome is reported as “inactive”.
For `COc1cc2nc(N3CCN(C(=O)c4ccco4)CC3)nc(N)c2cc1OC`, the AC50 was 12.6 µM (active).
For `CC(C)[N+](C)(CCOC(=O)C1c2ccccc2Oc2ccccc21)C(C)C`, the outcome was “inactive”.
For `CC#C[C@]1(O)CC[C@H]2[C@@H]3CCC4=CC(=O)CCC4=C3[C@@H](c3ccc(N(C)C)cc3)C[C@@]21C`, the outcome was “inactive”.
For `CC[C@H](C)C(=O)O[C@H]1C[C@@H](C)C=C2C=C[C@H](C)[C@H](CC[C@@H]3C[C@@H](O)CC(=O)O3)[C@H]21`, the outcome was “inactive”.
With `OCCN1CCN(CCCN2c3ccccc3Sc3ccc(C(F)(F)F)cc32)CC1` the AC50 was 8.91 µM (active).
For `O=c1n(CCCN2CCN(c3cccc(Cl)c3)CC2)nc2ccccn12`, the outcome was “inactive”.
For `CCCCNC(=O)NS(=O)(=O)c1ccc(C)cc1`, the outcome was “inactive”.
In the case of `NCCCC(O)(P(=O)(O)O)P(=O)(O)O`, the AC50 is reported as 3.98 µM (active).
For `CC12CC3CC(C)(C1)CC(N)(C3)C2`, the outcome was “inactive”.
With `Nc1nc(N)c2nc(-c3ccccc3)c(N)nc2n1` the outcome was “inactive”.
With `CCOC(=O)N1CCC(=C2c3ccc(Cl)cc3CCc3cccnc32)CC1` the outcome was “inactive”.
With `COc1cc2c(cc1OC)C(=O)C(CC1CCN(Cc3ccccc3)CC1)C2` (stereo not drawn) the outcome was “inactive”.
With `CC(C)NCC(O)COc1cccc2[nH]ccc12` (stereo not drawn) the outcome was “inactive”.
With `CC(CN(C)C)CN1c2ccccc2CCc2ccccc21` (stereo not drawn) the AC50 was 14.1 µM (active).
With `CC(COc1ccccc1)N(CCCl)Cc1ccccc1` (stereo not drawn) the outcome was “inactive”.
For `CCCN(CCC)S(=O)(=O)c1ccc(C(=O)O)cc1`, the outcome was “inactive”.
For `CC(=O)OCC(CCn1cnc2cnc(N)nc21)COC(C)=O`, the outcome was “inactive”.
For `CCCCS(=O)(=O)N[C@@H](Cc1ccc(OCCCCC2CCNCC2)cc1)C(=O)O`, the outcome was “inactive”.
With `CN(C)C(=O)C(CCN1CCC(O)(c2ccc(Cl)cc2)CC1)(c1ccccc1)c1ccccc1` the AC50 was 11.2 µM (active).
With `CC[C@@]1(c2ccccc2)NC(=O)N(C)C1=O` the outcome was “inactive”.
In the case of `Cc1[nH]cnc1CN1CCc2c(c3ccccc3n2C)C1=O`, the outcome is reported as “inactive”.
With `Cc1ncc([N+](=O)[O-])n1CCO` the outcome was “inactive”.
For `CCN(CC)CCNC(=O)c1cc(Cl)c(N)cc1OC`, the outcome was “inactive”.
With `NC(=O)N1c2ccccc2CC(=O)c2ccccc21` the outcome was “inactive”.
With `Cc1c2oc3c(C)ccc(C(=O)N[C@@H]4C(=O)N[C@H](C(C)C)C(=O)N5CCC[C@H]5C(=O)N(C)CC(=O)N(C)[C@@H](C(C)C)C(=O)O[C@@H]4C)c3nc-2c(C(=O)N[C@@H]2C(=O)N[C@H](C(C)C)C(=O)N3CCC[C@H]3C(=O)N(C)CC(=O)N(C)[C@@H](C(C)C)C(=O)O[C@@H]2C)c(N)c1=O` (I: T[dV]P[Sar][NMeV] / II: T[dV]P[Sar][NMeV]; ester I:1-I:C, II:1-II:C; linker I:N-II:N via Actinocin(9to1)) the outcome was “inactive”.
In the case of `CN1CCN(CCCN2c3ccccc3Sc3ccc(Cl)cc32)CC1`, the AC50 is reported as 14.1 µM (active).
